Active and inactive are the calls of the source. How the source made its calls: active means hit-call score of the fitted dose curve at least 0.9, where 1 is the maximum; inactive means score below 0.9.

Read-out in the assay: solute carrier (SLC10A1), SLC10A1 (gene 6554)
In words: LTEA_HepaRG_SLC10A1: Life Technologies and Expression Analysis (LTEA) Assay for solute carrier (SLC10A1) using HepaRG (AID 2283657). The following applies: mRNA level, 48 h; actives raise or lower the signal. On the procedure: LTEA_HepaRG is a cell based, multiplexed-readout assay that uses HepaRG, a human liver cell line, with measurements taken at 48 hours after chemical dosing on a 96-well plate.LTEA_HepaRG_SLC10A1 is one of 102 assay component(s) measured in the LTEA HepaRG cell culture assay. It is a marker of NR mediated transport.Data from the assay component LTEA_HepaRG_SLC10A1 was analyzed into 1 endpoint. This assay endpoint, LTEA_HepaRG_SLC10A1, was analyzed with bidirectional fitting relative to DMSO as the negative control and baseline of activity. Using a type of inducible reporter, measures of mRNA induction for gain or loss-of-signal activity can be used to understand regulation of transcription factor activity. To generalize the intended target to other relatable targets, this assay endpoint is annotated to the transporter intended target family, where the subfamily is sodium/bile acid cotransporter.
A total of 1060 chemcials from the ToxCast library were tested in eight-point concentration-response experiments. Cell culture and cytotoxicity assays were conducted at Thermo Fisher Scientific's Custom Services facility (Madison, WI). A single lot of human HepaRG cells (Thermo Fisher Scientific, Frederick, MD) was used for the cell culture experiments. 96-well format collagen type I coated plates of human HepaRG cells were prepared using established methods. Briefly, cryopreserved HepaRG cells were thawed, plated at a density of approximately 100,000 cells/well in HepaRG Thaw, Plate, and General Purpose media (HPRG770, Thermo Fisher Scientific), and incubated for 48 hours. 0.5% DMSO was selected as vehicle control to balance the requisite need of DMSO in HepaRG cultures to maintain differentiation (for example, baseline metabolism, proportions of hepatocytes vs. cholangiocytes), while enabling further hepatic receptor pathway activation (for example, PXR and CAR) in response to chemical exposure. 48 hours after plating, the culture medium was replaced with HepaRG Serum-Free Incudtion Media. Cells were exposed to each test chemical in duplicate and maintained in CO2 incubators for another 48 hours. Chemical plates were thawed to room temperature and 200x concentrations of treatment groups were prepared. 8-point conentration-reponse curves were made with the highest exposure at 100 uM, followed by half-log dilutions, all in 0.5% DMSO. Each test plate contained variouse controls, induction positive controls (1mM phenobarbital), cytotoxicity positive controls ([…] aflatoxin B1), vehicle controls (0.5% DMSO), and total lysis controls (0.5% DMSO). Cell morphology images were taken using an Essen IncuCyte FLR automated microscope, with six 96-well plates imaged in about 24 minutes. Images were captured and exported and JPEG files. Spent culture media was transfered to black-well plates for the LDH assay, and remaining media was sorted at -80 C for later use. Cells were treated with RLT buffer and frozen until shipped for gene expression analysis. Total RNA was isolated from the cell suspension in 75 uL of Buffer RLT (Qiagen, Germantown, MD 20874) by Quintiles/Expression Analysis (Durham, NC) using a custom isolation procedure. Total RNA from each plate well was transferred to a preamplification plate. Fluidigm's 96.96 Dynamic ArrayTM (Fluidigm, Amsterdam, the Netherlands) technology was used for gene expression analyses by quantitative reverse transcription polymerase chain reaction (qRT-PCR, performed by Quintiles/Expression Analysis, Durham, NC)89. Standard TaqManTM Assays (Applied Biosystems/ThermoFisher Scientific, Foster City, CA) were used to assess the expression of 93 genes selected based on their selectivity and sensitivity to important hepatic receptors known to be modulated by environmental chemicals; importance in human hepatocyte functionality; and hepatotoxicity. […]
As to `CN(C)C(=O)Nc1ccc(Cl)cc1`, the compound was classed as inactive. In the case of `ClC1=C(Cl)C2(Cl)C3C(Cl)C=CC3C1(Cl)C2(Cl)Cl` (stereo not given), the result was inactive. Same read-out and setting: with `Cc1ccc([N+](=O)[O-])cc1` the entry was “inactive”; with `O=[N+]([O-])C(Br)(CO)CO`, “inactive”; with `CCN(CC)CCO`, “inactive”. As for `CC(C)COC(=O)c1ccccc1C(=O)OCC(C)C`, the result was inactive. As for `Nc1ccc(Cl)cc1N`, the AC50 was 20.9 µM (active).

`CO[C@@H]1[C@H](OC(=O)NC(=O)CCl)CC[C@]2(CO2)[C@H]1[C@@]1(C)O[C@@H]1CC=C(C)C`: the AC50 was 0.389 µM (active). Still for that read-out and setting: with `C[C@]12C=CC3=C4CCC(=O)C=C4CC[C@H]3[C@@H]1CC[C@@H]2O` the figure was 16.1 µM (active). Turning to `C1=Cc2cccc3cccc1c23`, the result was inactive.

Broadly, the AC50 is the concentration at which the activity in the assay is half-maximal.

The record behind these values is PubChem BioAssay (EPA / NIEHS).
